Results on twelve molecules are retold here after PubChem BioAssay (Tox21).

Assay [1] can be described thus: qHTS assay to identify small molecule agonists of H2AX - cell viability counter screen (AID 1224847; calls by dose curve; also: nearly all actives have a fitted effect of over 30% in size; also: potency is read from the fitted curve at half-maximal effect). In short, it runs like this:
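Viability of CHO-K1 (wild type) cells after 3 hr compound exposure was measured by CellTiter-Glo luminescence.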

Assay [2] can be described thus: qHTS assay to identify small molecule antagonists of the estrogen related receptor (ERR) signaling pathway from Tox21 library (AID 1224848). Also: nearly all actives have a fitted effect of over 50% in size. Also: potency is read from the fitted curve at half-maximal effect. In short, it runs like this:
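ERR cell line, 2,000 cells/well. 6 h settle, then compound (DMSO) added; 18 h at 37 C; ONE-Glo luminescence after 30 min RT.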

Assay [3] in a line: qHTS assay to identify small molecule agonists of the estrogen related receptor (ERR) signaling pathway from Tox21 library (AID 1224849; calls by dose curve; also: nearly all actives have a fitted effect of over 15% in size). Conditions: ERR reporter cell line, ONE-Glo luciferase, 18 h; at 92.4 µM (top of the series) unless noted. In short, it runs like this: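 Luciferase activity in ERR pathway reporter cells served as the agonist readout; exposure lasted 18 h at 37 C, with ONE-Glo detection after 30 min at room temperature.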
On the technique in general: In qHTS, concentration-response curves come from the screen itself.

A short description of assay [4]: qHTS RealTime-Glo MT Cell Viability Assay in HepG2 cells - 24 hour (AID 1224867). Also: nearly all actives have a fitted effect of over 50% in size. Also: potency is read from the fitted curve at half-maximal effect. The method in brief:
(§1)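 Real-time, nonlytic viability: 600 HepG2 cells/well mixed with NanoLuc enzyme plus prosubstrate; 5 h settle, compound (DMSO) added by pintool; luminescence monitored over 40 h at 37 C.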

Assay [5] can be described thus: qHTS RealTime-Glo MT Cell Viability Assay in HepG2 cells - 40 hour (AID 1224870). Also: nearly all actives have a fitted effect of over 50% in size. Also: potency is read from the fitted curve at half-maximal effect. In short, it runs like this: (§2)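 Real-time viability: cells seeded at 600 per well together with NanoLuc and cell-permeant prosubstrate, compounds added after 5 h incubation. Luminescence tracked at 0, 8, 16, 24, 32 and 40 h of exposure.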
Assay [6] in a line: A CellTox Green Cytotoxicity Assay to monitor cytotoxicity in HEK293 cells - 40 hour (AID 1224871). Also: nearly all actives have a fitted effect of over 45% in size. Also: potency is read from the fitted curve at half-maximal effect. The method in brief: (§3)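 Real-time, in one plate: 600 HEK293 cells/well with dead-cell DNA dye, pinned compound after 5 h, 37 C incubation over 40 h; viable cells give no appreciable fluorescence.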
A short description of assay [7]: A CellTox Green Cytotoxicity Assay to monitor cytotoxicity in HEK293 cells - 24 hour (AID 1224875). Also: nearly all actives have a fitted effect of over 45% in size. Also: potency is read from the fitted curve at half-maximal effect. In short, it runs like this: as §3
Assay [8] is described as follows: A CellTox Green Cytotoxicity Assay to monitor cytotoxicity in HepG2 cells - 16 hour (AID 1224876). Also: nearly all actives have a fitted effect of over 45% in size. Also: potency is read from the fitted curve at half-maximal effect. The method in brief:
(§4)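 Cytotoxicity was tracked as dead-cell DNA fluorescence in HepG2 cells treated with test compounds at 37 C; each time-point value comes from one kinetic series spanning 0, 8, 16, 24, 32 and 40 h.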

Assay [9] can be described thus: qHTS RealTime-Glo MT Cell Viability Assay in HepG2 cells - 32 hour (AID 1224877). Also: nearly all actives have a fitted effect of over 55% in size. Also: potency is read from the fitted curve at half-maximal effect. In short, it runs like this:
as §1

Assay [10] can be described thus: A CellTox Green Cytotoxicity Assay to monitor cytotoxicity in HepG2 cells - 40 hour (AID 1224879). Also: nearly all actives have a fitted effect of over 40% in size. Also: potency is read from the fitted curve at half-maximal effect. The method in brief:
as §4

Assay [11] can be described thus: qHTS RealTime-Glo MT Cell Viability Assay in HEK293 cells - 0 hour (AID 1224880). Also: top concentration of the series differs between compounds; nearly all actives have a fitted effect of over 45% in size. The method in brief:
(§5)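 Kinetic, non-lysing viability readout. Seed HEK293 (600/well) with reagent, incubate 5 h at 37 C/5% CO2, pin 23 nL compound in DMSO, incubate at 37 C, read luminescence at 0, 8, 16, 24, 32, 40 h.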

A short description of assay [12]: qHTS RealTime-Glo MT Cell Viability Assay in HEK293 cells - 32 hour (AID 1224868). Also: nearly all actives have a fitted effect of over 50% in size. Also: potency is read from the fitted curve at half-maximal effect. The method in brief:
(§6)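 Cells + reagent dispensed (600 cells/well, HEK293) → 5 h at 37 C/5% CO2 → 23 nL compound in DMSO pinned → 40 h at 37 C → luminescence read at 0, 8, 16, 24, 32, 40 h.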

Assay [13] in a line: A CellTox Green Cytotoxicity Assay to monitor cytotoxicity in HEK293 cells - 0 hour (AID 1224869). Also: nearly all actives have a fitted effect of over 50% in size. The method in brief:
as §3

Assay [14] in a line: qHTS RealTime-Glo MT Cell Viability Assay in HEK293 cells - 16 hour (AID 1224872). Also: nearly all actives have a fitted effect of over 50% in size. Also: potency is read from the fitted curve at half-maximal effect. The method in brief: as §6
A short description of assay [15]: qHTS RealTime-Glo MT Cell Viability Assay in HEK293 cells - 40 hour (AID 1224874). Also: nearly all actives have a fitted effect of over 50% in size. Also: potency is read from the fitted curve at half-maximal effect. To be noted: RealTime-Glo luminescence; max response: hits give low values. In short, it runs like this:
as §5

A short description of assay [16]: A CellTox Green Cytotoxicity Assay to monitor cytotoxicity in HepG2 cells - 24 hour (AID 1224878). Also: nearly all actives have a fitted effect of over 45% in size. Also: potency is read from the fitted curve at half-maximal effect. The method in brief: as §4
Assay [17] is described as follows: qHTS RealTime-Glo MT Cell Viability Assay in HepG2 cells - 8 hour (AID 1224873). Also: nearly all actives have a fitted effect of over 55% in size. Also: potency is read from the fitted curve at half-maximal effect. In short, it runs like this: as §2
Assay [18] is described as follows: qHTS assay to identify small molecule agonists of H2AX (AID 1224845; active = well fitted activation curve with a large enough effect in the signal ratio in the repeat runs, not every such curve was filed as active; the % refers to the signal ratio). The method in brief:
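Phospho-H2AX Ser139 measured by HTRF (ex 320 nm; em 665 and 620 nm) after 24 hr antibody incubation. Compounds, 15 concentrations, 0.76% DMSO, were applied to CHO-K1 cells for 3hr at 37C before lysis.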

Assay [19] can be described thus: qHTS assay to identify small molecule agonists of the hypoxia (HIF-1) signaling pathway (AID 1224846; active = well fitted activation curve with a large enough effect in the signal ratio in the repeat runs, not every such curve was filed as active; the % refers to the signal ratio). In short, it runs like this:
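ME-180 HRE-bla reporter cells; compounds in DMSO, 17 h at 37C; read-out beta-lactamase via CCF4-AM FRET.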

Several values for one entry are separate records, joined by “and”; a condition that tells them apart may be missing. Identical values can stand only once. A number with no mark means an inactive call. Results filed as inconclusive are left out. Activity calls are given as the source filed them. Unless noted, calls follow the shape of the dose curve; as a rule, active = well fitted curve in the direction sought with a large enough effect in the repeat runs; inconclusive = weak or mixed curves; inactive = no such curve, though single readings can be large; an effect the other way counts as inactive or inconclusive.
% is scaled to controls: 0 for no effect and ±100 for the full control effect.

With `c1ccc(Nc2ccc3ccccc3c2)cc1`, the Potency in assay [1] was 100 µM (active) and 80 µM (active); in [10], 48.7 µM (active). For the same molecule, the Potency result in [2], in assay [4], in assay [5], in assay [6], in assay [7] and in assay [8] was “inactive” each time. Moreover, the Potency result in [9] and in assay [11] was “inactive” in each case. In addition, the activity change, positive = activation in assay [3] was 53.3% (active) and 56% (active).

In the case of `CCOCn1c(-c2ccc(Cl)cc2)c(C#N)c(Br)c1C(F)(F)F`, the Potency in assay [1] is 2.53 µM (active); in [12], 4.36 µM (active); in [6] it was 24.5 µM (active); in [14] it was 6.16 µM (active); in assay [15], 4.36 µM (active); in [16], 17.4 µM (active). The Potency in [10] was 12.3 µM (active). Besides, the Potency result in [13], in assay [7], in assay [8] and in assay [11] was “inactive” each time.

On to `O=CC(Br)(Br)Br`, for which the Potency is 48.8 µM (active) in assay [4]; 2.45 µM (active) in assay [12]; 43.5 µM (active) in assay [5]; 2.45 µM (active) in [15]; 43.5 µM (active) in assay [9]; 48.8 µM (active) in assay [16]. For the same molecule, the Potency in assay [10] was 43.5 µM (active). The Potency result in [13] and in assay [11] was “inactive” throughout.

Take `Oc1ccc(C2(c3ccc(O)cc3)c3ccccc3-c3ccccc32)cc1`: the Potency in [1] is 89.8 µM (active); in assay [4] it was 54.9 µM (active); in assay [12], 43.6 µM (active); in [14], 49 µM (active); in [17] it was 49 µM (active); in [16] it was 61.6 µM (active). In addition, the Potency in assay [10] was 61.6 µM (active). The activity change, positive = activation in assay [3] was -78.7%. The Potency entry in assay [13], in assay [6], in [7] and in assay [11] was “inactive” each time.

As for `O=C(CCCN1CCC2(CC1)C(=O)NCN2c1ccccc1)c1ccc(F)cc1`, the Potency result in assay [18], in [2], in [4], in assay [13], in [5] and in assay [17] was “inactive” each time. Moreover, the Potency result in assay [7], in [8], in assay [9], in assay [16], in assay [10] and in assay [11] was “inactive” throughout. The Potency in assay [12] is 9.52 µM (active); in assay [6], 19 µM (active); in assay [14] it was 6.74 µM (active); in assay [15] it was 13.4 µM (active).

Take `CS(=O)(=O)c1ccc(C(=O)C2C(=O)CCCC2=O)c([N+](=O)[O-])c1`: in assay [19], the call was inactive. In addition, the Potency result in assay [1], in assay [2], in assay [5], in assay [17], in assay [9] and in assay [11] was “inactive” each time. Further, the activity change, positive = activation in assay [3] was -0.0686%. Further, the Potency in [14] is 12.5 µM (active); in assay [7], 44.4 µM (active); in assay [8], 44.4 µM (active); in assay [16], 39.6 µM (active); in [10], 2.23 µM (active).

Consider `Clc1ccc(CO/N=C(\Cn2ccnc2)c2ccc(Cl)cc2Cl)c(Cl)c1`, for which the Potency in assay [1] is 49.2 µM (active); in assay [2], 18.8 µM (active); in assay [4], 23.9 µM (active); in assay [12], 21.3 µM (active); in [14] it was 21.3 µM (active); in assay [15] it was 21.3 µM (active). Also, in [10], the Potency was 26.8 µM (active). Further, the activity change, positive = activation in assay [3] was -54.4% [at 42.5 µM]. Besides, the Potency entry in assay [13], in assay [6], in [7] and in [11] was “inactive” each time.

As for `BrC(Br)C(Br)(Br)Br`, the Potency entry in assay [4], in assay [13], in assay [5], in [17], in assay [8] and in [9] was “inactive” each time. Further, in assay [11], the Potency entry is “inactive”. Besides, the Potency in assay [12] is 43.9 µM (active); in [6], 55.3 µM (active); in [14], 43.9 µM (active); in assay [15], 27.7 µM (active).

On to `CC(C)(C)c1ccc(CSc2cnn(C(C)(C)C)c(=O)c2Cl)cc1`, for which the outcome in assay [19] was inactive. Further, the Potency in [2] was 0.0054 µM (active); in assay [12] it was 0.011 µM (active); in assay [14], 0.436 µM (active); in assay [10] it was 43.6 µM (active). The activity change, positive = activation in assay [3] is -52.9%. For the same molecule, the Potency result in assay [13], in [5], in assay [6], in assay [7], in assay [9] and in [16] was “inactive” throughout. In addition, in assay [11], the Potency entry is “inactive”.

In the case of `COc1cccc(C(=O)CCN[C@@H](C)[C@H](O)c2ccccc2)c1`, the Potency entry in [2], in assay [13], in assay [17], in [8] and in assay [11] was “inactive” each time. Also, the activity change, positive = activation in assay [3] was 2.02% [at 42.5 µM]. Also, the Potency in assay [5] and in assay [9] was 23.9 µM (active) each time.

For the molecule `CC(=O)O[C@H]1CC[C@@]2(C)C(=CC[C@@H]3[C@@H]2CC[C@]2(C)C(=O)CC[C@@H]32)C1`, the Potency in assay [1] was 101 µM (active); in assay [12], 49 µM (active); in assay [14], 49 µM (active); in assay [15] it was 54.9 µM (active). The Potency entry in [4], in assay [13], in assay [5], in [8], in [9] and in assay [16] was “inactive” throughout. In assay [10], the Potency result was “inactive”.

As for `CNC(C)Cc1ccc2c(c1)OCO2` (configuration not stated), the Potency entry in assay [1], in [4], in assay [12], in assay [13], in assay [5] and in [6] was “inactive” in each case. The Potency result in [14], in assay [17], in [7], in assay [8], in [9] and in [16] was “inactive” each time. The Potency result in assay [10] and in assay [11] was “inactive” throughout. Also, the max response in [15] is -1.8%.
